Compound activity: PubChem BioAssay, several laboratories
GLD-1 TGE inh – GLD-1/TGE RNA complex disruptors, primary screen, biochemical, fluorescence polarization; Female germline-specific tumor suppressor gld-1 (Caenorhabditis elegans), Q17339; purified GLD-1 + fluorescein TGE RNA; inhibition, % at 5.96 µM; 320,000 tested, 0.44% active; AID 2280, 2010;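 active = percent inhibition above a per-plate cutoff, the plate mean of test compounds plus 3 SD, cut at about 30% in these data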;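 note: 0% = DMSO wells with GLD-1 and probe and 100% = wells lacking GLD-1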
Target sequence (Q17339 whole entry, looked up): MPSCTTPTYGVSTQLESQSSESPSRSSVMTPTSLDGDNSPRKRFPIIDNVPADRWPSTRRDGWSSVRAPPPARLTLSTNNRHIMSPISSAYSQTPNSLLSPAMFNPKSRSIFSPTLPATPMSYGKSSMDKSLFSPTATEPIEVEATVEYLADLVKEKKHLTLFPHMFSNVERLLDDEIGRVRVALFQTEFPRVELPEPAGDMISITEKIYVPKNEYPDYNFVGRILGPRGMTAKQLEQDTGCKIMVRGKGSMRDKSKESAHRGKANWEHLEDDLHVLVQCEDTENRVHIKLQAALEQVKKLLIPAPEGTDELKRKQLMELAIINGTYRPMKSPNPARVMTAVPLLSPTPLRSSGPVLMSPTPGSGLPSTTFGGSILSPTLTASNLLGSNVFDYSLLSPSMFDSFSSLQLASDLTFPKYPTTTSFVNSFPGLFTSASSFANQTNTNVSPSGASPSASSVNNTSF
Mcl-1 Bim block – inhibitors of Bim peptide binding to Mcl-1, primary screen, biochemical, bead-based flow cytometry, multiplex; inhibition, % at 10 µM; AID 1009, 2008; 190,000 tested, 0.1% active; Bim peptide-Mcl-1 binding; Induced myeloid leukemia cell differentiation protein Mcl-1 (Homo sapiens), Q07820; in the data active = inhibition above about 40%;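 note: 0% = no compound tracer wells and 100% = peptide blocker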
MCL1 BIM primary – inhibitors of MCL1 binding to BIM-BH3, primary screen, biochemical, fluorescence polarization; Induced myeloid leukemia cell differentiation protein Mcl-1 (Homo sapiens), Q07820; GST-MCL1 / FITC-Bim-BH3 fluorescence polarization; inhibition, % at 10.9 µM; 320,000 tested, 0.68% active;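 active = inhibition above the mean inhibition of all tested compounds plus 3 SD, set per campaign, cut at about 40% in these data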;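 note: 0% = DMSO wells and 100% = unlabeled Bim-BH3 peptide control; higher means more loss of mP so more displacement of Bim peptide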
Mcl1-Bid inh – Mcl-1/Bid binding inhibitors, primary screen, biochemical, TR-FRET, 1536-well; Induced myeloid leukemia cell differentiation protein Mcl-1 (Homo sapiens), Q07820; TR-FRET Mcl-1/Bid-Dy647 peptide binding; inhibition, % at 21.7 µM; 220,000 tested, 0.97% active; AID 1021, 2008;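 active = compounds that cut the binding signal by more than half at the single screening dose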;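 note: His-tagged Mcl-1 with europium anti-His antibody binding Bid BH3 peptide; 0% = Mcl-1 plus peptide wells and 100% = peptide-only wells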
Mcl1 Noxa PPI – Mcl-1/Noxa binding inhibitors, primary screen, biochemical, TR-FRET, 1536-well; Induced myeloid leukemia cell differentiation protein Mcl-1 (Homo sapiens), Q07820; TR-FRET Mcl-1/Noxa peptide binding, 2 h; inhibition, % at 21.7 µM; 220,000 tested, 1.5% active; AID 1022, 2008;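 active = compounds that cut the protein-peptide binding signal by more than 50% relative to plate controls in a single-dose test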;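 note: His-tagged Mcl-1 with rhodamine Noxa BH3 peptide and terbium anti-His antibody; 0% = Mcl-1 plus Noxa peptide wells and 100% = peptide-only wells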
Bcl-xL primary – inhibitors of human Bcl-xL, primary screen, biochemical, fluorescence polarization, HTS; GST-Bcl-xL / FITC-Bim BH3 peptide fluorescence polarization; Bcl-2-like protein 1 (Homo sapiens), Q07817; inhibition, % at 10.9 µM; 320,000 tested, 0.7% active;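 active = inhibition above the mean of all tested compounds plus 3 SD, cutoff set per campaign, cut at about 30% in these data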;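 note: 0% = DMSO wells and 100% = unlabeled Bim-BH3 peptide competitor; inhibitors lower millipolarization by displacing the labeled peptide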
Target sequence (Q07817 whole entry, looked up): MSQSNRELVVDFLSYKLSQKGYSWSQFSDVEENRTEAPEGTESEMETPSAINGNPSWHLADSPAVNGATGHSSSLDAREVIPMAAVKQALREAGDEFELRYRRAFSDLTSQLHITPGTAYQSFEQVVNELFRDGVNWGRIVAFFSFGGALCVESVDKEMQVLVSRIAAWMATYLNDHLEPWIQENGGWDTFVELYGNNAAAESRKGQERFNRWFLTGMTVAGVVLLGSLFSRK
Starred values were filed as active, the others as inactive; i = inactive; x = no result shown. Most compounds without a hit are left out; they make up all but 2.3% or so of the library.

SMILES	GLD-1 TGE inh	Mcl-1 Bim block	MCL1 BIM primary	Mcl1-Bid inh	Mcl1 Noxa PPI	Bcl-xL primary
c1ccc2[nH]c(CN3CCOCC3)nc2c1	2.3	0.0	-0.2	98.1*	11.9	2.4
NC(=O)C1CCCN(S(=O)(=O)c2ccc3ccccc3c2)C1 (stereo not drawn)	8.6	x	3.6	x	x	1.1
COc1cccc(C(=O)Nc2ccc(C(=O)c3ccccc3)cc2)c1	-1.0	x	2.4	x	x	0.8
CCN(CC(=O)Nc1ccccc1C(F)(F)F)C(=O)c1oc2ccc(OC)cc2c1C	-0.4	x	-2.6	x	x	-4.1
Cc1c(Cc2ccccc2)sc(NC(=O)/C=C/c2cccc3ccccc23)c1C(N)=O	2.2	-5.0	-5.2	-45.2	58.7*	3.2
CC1CCCC(C)N1CCNC(=O)C1CCN(S(=O)(=O)N2CCCCC2)CC1 (stereo not drawn)	8.3	-2.0	4.2	101.8*	9.6	8.6
OCCCNC(=S)Nc1ccc2nc(-c3ccccn3)c(-c3ccccn3)nc2c1	30.5	2.0	43.4*	-54.3	13.0	45.7*
NC(=O)c1cc(N2C(=O)C=CC2=O)ccc1Cl	6.3	0.0	16.6	-54.4	68.2*	10.0
CCOC(=O)Cn1c2ccccc2n2nc(CCC(=O)O)c(=O)nc12	-0.4	-2.0	-6.2	-7.2	3.3	2.6
O=C(CCC(=O)N1CCN(Cc2ccc(F)cc2)CC1)Nc1nnc(C(F)(F)F)s1	0.9	x	3.7	x	x	2.5
c1ccc2c(c1)nc(N1CCOCC1)c1nnnn12	16.9	-1.0	26.4	-27.6	16.4	43.4*
Oc1ccc(N2CCN(c3ncnc4sc5c(c34)CCC5)CC2)cc1	3.1	1.0	33.1	-7.8	73.6*	25.1
C/C=C/C=C/C(=O)N1CC[C@]23c4ccccc4N[C@H]4N(C)c5cccc6c5[C@]42CCN([C@H]6C2OC2(C)C)[C@H]13 (stereo partly drawn)	3.8	x	4.2	-108.8	63.9*	2.6
O=C(O)[C@@H]1[C@H]2C[C@H]3c4[nH]c5ccccc5c4CCN3C[C@@H]2CC[C@@H]1O	10.4	x	18.2	x	x	15.5
COc1ccc2nc(C)cc(SCC(=O)NNC(=O)COc3cccc4ccccc34)c2c1	-1.2	-1.0	-11.8	51.5*	0.9	-4.9
Oc1ccc(N=Cc2ccc(O)c(O)c2)cc1	2.6	9.0	27.9	-12.7	66.7*	23.4
O=C(N=Nc1c(O)[nH]c2ccc([N+](=O)[O-])cc12)c1ccccc1[N+](=O)[O-]	3.3	x	7.9	-8.4	13.5	4.0
COc1ccccc1CNC(=O)CNCC1CCCO1 (stereo not drawn)	9.2	0.0	1.1	50.5*	14.6	6.7
O=C(COc1ccccc1)N=C1SC2CS(=O)(=O)CC2N1Cc1ccccc1 (stereo not drawn)	3.5	x	2.6	x	x	5.6
Cc1ccc2[nH]cc(S(=O)(=O)c3ccc(C)c(C)c3)c(=O)c2c1	0.2	x	-2.7	x	x	2.4
COc1ccc(N2CCN(S(=O)(=O)c3c(C)n(C)c(=O)n(C)c3=O)CC2)cc1	-0.1	x	7.7	x	x	3.1
COc1ccc(OC)c(NC(=O)COC(=O)CCc2ccc(S(=O)(=O)N3CCOCC3)cc2)c1	-1.0	x	x	x	x	x
COc1ccc2c(CC(=O)N3CCN(S(=O)(=O)c4ccc(F)cc4)CC3)coc2c1	1.2	x	-8.5	x	x	-2.4
CSc1nc(C)cc(OCCO)n1	1.9	-4.0	3.6	-11.2	28.0	5.2
CC(NC(=O)COC(=O)c1cc(=O)c2ccccc2o1)c1ccccc1 (stereo not drawn)	-3.6	x	x	x	x	x
SMILES	GLD-1 TGE inh	Mcl-1 Bim block	MCL1 BIM primary	Mcl1-Bid inh	Mcl1 Noxa PPI	Bcl-xL primary
Cc1nc2ccccc2n1C(=O)c1ccccc1[N+](=O)[O-]	-4.7	-4.0	-7.6	52.3*	-1.0	-4.5
COc1ccc(S(=O)(=O)Nc2ccc(O)c3ccccc23)cc1	10.9	-10.0	9.1	-6.6	65.7*	12.1
CCN(CC)CCn1c(NCc2ccccn2)nc2ccccc21	4.1	-6.0	-0.1	85.0*	34.2	-1.3
COc1cccc(Nc2nc(NCC3CCCO3)c3ccccc3n2)c1 (stereo not drawn)	2.4	2.0	-3.8	91.8*	40.5	0.9
C#CCOCCOCCOCCNc1nc(N2CCN(C(=O)[C@H](CCCCN)n3cc(CCCC)nn3)CC2)nc(N2CCN(C(=O)[C@H](Cc3ccc(O)cc3)n3cc(CCO)nn3)CC2)n1	-6.8	-1.0	14.6	56.6*	45.4	5.3
O=C(N/N=C/c1ccc(O)cc1O)c1ccc(CN2C(=O)c3cccc4cccc2c34)cc1	-9.1	-1.0	7.5	-45.9	77.7*	0.1
COc1ccccc1NC(=O)Nc1nc(CC(=O)N2CCN(c3ccccc3OC)CC2)cs1	9.8	x	-5.2	x	x	1.0
CC1(C)CC(=O)C(C=NCCN2CCN(C(=O)c3ccccc3)CC2)=C(O)C1	7.7	0.0	3.5	-19.9	13.4	0.8
NC(=O)c1ccsc1NC(=O)CSc1nnc(Nc2ccccc2)s1	0.5	0.0	8.4	-36.8	68.7*	5.3
CN(CCc1ccccn1)C(=O)CCC1CCCN(C(=O)c2ccccn2)C1 (stereo not drawn)	3.8	-1.0	6.9	-29.0	13.7	5.1
COc1ccc(CCNC(=O)c2ccccc2SC)cc1	-4.4	5.0	-1.6	-18.2	-9.0	-2.2
O=C(NC1=NCCS1)c1cc(-c2cccs2)nc2ccccc12	4.8	x	-8.6	-93.2	7.7	-2.9
COCCN(CC(=O)Nc1ccccc1C(F)(F)F)C(=O)c1ccc(-n2cccn2)cc1	4.5	x	-10.0	x	x	-4.3
COc1ccccc1C(=O)Nc1ccnn1C1CCN(C(C)CSC)CC1 (stereo not drawn)	12.7	x	45.1*	x	x	41.5*
CCOC(=O)c1ccc(N2NC(=O)/C(=C/c3ccc(OC(=O)c4ccco4)c(OC)c3)C2=O)cc1	4.4	9.0	20.0	-42.6	56.2*	14.9
CCOC(=O)C1(C)Oc2ccc(S(=O)(=O)CC)cc2NC1=O (stereo not drawn)	3.6	0.0	6.0	-23.0	-6.2	2.0
Cc1ccc(C(=O)Nc2nc(-c3cc(Cl)sc3Cl)cs2)cc1	3.7	5.0	4.8	-5.1	53.4*	0.7
O=C(N=Nc1c(O)[nH]c2ccc(Br)cc12)c1cc(-c2cccs2)nc2ccccc12	x	-2.0	x	75.2*	68.2*	x
COC(=O)CCC(=O)OC1(C)C(=O)C2=CN(C(CO)CO)C(c3ccc(OC)cc3)=CC2=C(Br)C1=O (stereo not drawn)	13.2	x	39.9*	-57.7	19.4	38.2*
COc1cc(C(=S)N2CCOCC2)cc(Br)c1OS(=O)(=O)c1ccccc1	10.3	x	2.8	x	x	0.2
CCOc1ccc(N2C(=O)CC(N(CCc3ccc(S(N)(=O)=O)cc3)C(C)=O)C2=O)cc1 (stereo not drawn)	1.0	x	-4.8	6.7	7.3	2.8
COc1cccc(C(=O)N2CCN(C(=O)COc3ccc4ccccc4c3)CC2)c1	-4.3	x	0.0	x	x	1.4
Nc1nc(NCCO)nc(N2CCCCCC2)c1[N+](=O)[O-]	7.3	x	5.8	x	x	-2.3
COc1ccc(NS(=O)(=O)c2ccc(N3CCOCC3)c(NC(=O)c3ccc(F)cc3)c2)cc1	-1.1	-2.0	6.9	10.6	21.3	4.3
CCN(CC)CCCOc1ccc(Cl)c(Cl)c1	-0.9	-5.0	31.8	15.5	37.5	36.0*
